Screening data: PubChem, several laboratories
Hits are enriched below; roughly 3.3% of the tested compounds scored in any of these assays.
NR3A LBD binder = modulators (binders) of human NR3A ligand-binding domain; 340,000 compounds, 2.5% hits; Tm shift relative to glycine control, % at 25 µM; NR3A LBD differential scanning fluorimetry, Tm shift; 0% = protein alone, 100% = glycine-bound protein;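 active = melting temperature shift of at least 10% of the positive control shift, at one fixed dose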
SUMO HTRF inh = SUMOylation inhibition. P63279. HTRF SUMOylation assay, SAE1/SAE2 + UBC9, in vitro. inhibition, % at 35 µM. 290,000 compounds, 0.36% hits; in the data active = inhibition above about 50%, passing the limit was not always enough; inconclusive = no clear call, values can overlap the other calls
sPLA2-III inh = Inhibits HGIII-sPLA2 liposome hydrolysis, primary screen. Q9NZ20. QFRET BODIPY PC-A2 liposome hydrolysis, fluorescence. inhibition, % at 12.2 µM. 370,000 compounds, 0.56% hits. AID 743126;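 active = inhibition above mean plus 3 SD of compounds lying within the high and low control bounds, cut at about 19% in these data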
Target sequence (Q9NZ20 whole entry, looked up): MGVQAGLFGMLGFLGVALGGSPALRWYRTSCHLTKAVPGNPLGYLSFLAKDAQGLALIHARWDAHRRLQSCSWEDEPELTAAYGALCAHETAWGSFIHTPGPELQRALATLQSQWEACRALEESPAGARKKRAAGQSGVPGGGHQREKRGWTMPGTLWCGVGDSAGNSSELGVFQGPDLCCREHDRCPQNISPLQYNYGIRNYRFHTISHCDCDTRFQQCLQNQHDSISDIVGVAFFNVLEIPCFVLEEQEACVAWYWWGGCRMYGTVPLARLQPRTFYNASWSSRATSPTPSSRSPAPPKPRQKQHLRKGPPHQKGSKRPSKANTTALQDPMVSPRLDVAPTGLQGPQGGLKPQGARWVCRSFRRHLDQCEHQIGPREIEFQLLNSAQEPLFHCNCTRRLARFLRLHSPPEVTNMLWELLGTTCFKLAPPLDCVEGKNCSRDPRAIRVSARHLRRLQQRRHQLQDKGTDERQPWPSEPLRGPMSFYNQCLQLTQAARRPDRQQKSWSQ
UBC13 polyUb = human UBC13 polyubiquitination inhibition. P61088. UBC13 polyubiquitin chain formation, TR-FRET. inhibition, % at 20 µM. 330,000 compounds, 0.47% hits. AID 485273; in the data active = inhibition above about 45%, passing the limit was not always enough; inconclusive = no clear call, values can overlap the other calls
Casp3 UBC13 ctr = counter-screen for UBC13 inhibitors: human caspase-3 inhibition | shares compounds with UBC13 polyUb | Recombinant caspase-3, Caspase-Glo 3/7 luminescence, 60 min | inhibition, % at 20 µM | 1,400 compounds, 4% hits | AID 488856;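 active = mean inhibition across replicates above about 26%, limit read from the data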
UBC13 confirm = human UBC13 polyubiquitin inhibition, confirmed; shares compounds with UBC13 polyUb; UBC13 polyubiquitination, TR-FRET, biochemical; inhibition, % at 10 µM; 1,400 compounds, 68% hits; AID 488859; in the data active = inhibition above about 45%; inconclusive = no clear call, values can overlap the other calls
Hits are given with their value.

For Fc1cccc(CCN2CCNC[C@@H]2c2ccccc2)c1 the results were NR3A LBD binder inactive, sPLA2-III inh inactive and UBC13 polyUb inactive.
Screening O=C(NCc1ccccc1)OC1CCC12CCC(c1ccccc1)CC2 (stereo not given) returned sPLA2-III inh inactive.
CCOc1ccc(Nc2nc(NCC3CCCO3)c3ccccc3n2)cc1 (stereo not given) was read as NR3A LBD binder inactive, SUMO HTRF inh inactive, sPLA2-III inh inactive, UBC13 polyUb 66, Casp3 UBC13 ctr inactive and UBC13 confirm 86.
For COc1ccc(S[C@]2(C(=O)N(C)C)CC(=O)N(c3ccsc3)[C@@H]2c2ccc(OC)cc2)cc1 the results were sPLA2-III inh inactive.
CN(Cc1ccccc1)C(=O)OCc1cn(Cc2cc(F)cc(F)c2)nn1 was read as sPLA2-III inh inactive.
CCOC(=O)[C@]12CCCCC/C=C\1N(CCc1ccc(Cl)cc1)C(=O)[C@H]2CC(=O)NCCC(C)C was read as sPLA2-III inh inactive.
`Cc1nc(N)c2c(Cc3cccc4ccccc34)nn(C(C)(C)C)c2n1` gave NR3A LBD binder inactive, sPLA2-III inh inactive, UBC13 polyUb 74, Casp3 UBC13 ctr inactive and UBC13 confirm inactive.
CCCCN(C)CCNC(=O)c1ccc(Cn2c(=S)[nH]c3ccc(Br)cc3c2=O)cc1 was read as NR3A LBD binder inactive, SUMO HTRF inh inactive, sPLA2-III inh inactive, UBC13 polyUb 48.3, Casp3 UBC13 ctr 33.5 and UBC13 confirm 48.2.
Screening COc1ccc(OC)c(NC(=O)c2cc(-c3c(C)cc(C)cc3O)n[nH]2)c1 returned NR3A LBD binder inactive, SUMO HTRF inh inactive, sPLA2-III inh inactive and UBC13 polyUb inactive.
`COc1ccc(CNC(=O)C2(CC3CC(c4ccccc4)=NO3)CCN(C(=O)OC(C)(C)C)CC2)cc1` (stereo not given) gave NR3A LBD binder inactive, sPLA2-III inh inactive, UBC13 polyUb 77, Casp3 UBC13 ctr inactive and UBC13 confirm inactive.
Cn1c(=O)cc(OCCCC(=O)NCCN2CCN(c3ccccc3F)CC2)c2ccccc21 was read as NR3A LBD binder inactive, SUMO HTRF inh inactive, sPLA2-III inh inactive, UBC13 polyUb 57, Casp3 UBC13 ctr inactive and UBC13 confirm inactive.
For CNC(=S)NNC(=O)COc1ccccc1C the results were NR3A LBD binder inactive, SUMO HTRF inh inactive, sPLA2-III inh inactive and UBC13 polyUb inactive.
For C[C@H]1[C@@H](NC(=O)C2CCCCC2)CC[C@@]23CCCN2C(=O)CCC[C@@H]13 the results were sPLA2-III inh inactive.
Screening COc1ccc(/C=N/NC(=O)Cc2csc(Nc3cccc(C(F)(F)F)c3)n2)c(OC)c1 returned NR3A LBD binder inactive, SUMO HTRF inh inactive, sPLA2-III inh inactive, UBC13 polyUb 78.1, Casp3 UBC13 ctr inactive and UBC13 confirm 69.4.
For Cc1ccc(-c2c(C)cc3oc(=O)cc(-c4ccccc4)c3c2C)cc1 the results were NR3A LBD binder inactive and sPLA2-III inh inactive.
For C#CCOCCOCCOCCNc1nc(N2CCN(C(=O)CCCCCCCCCCNC(=O)[C@H](CCCCN)n3cc(C)nn3)CC2)nc(N2CCN(C(=O)CCCCCCCCCCNC(=O)[C@H](CCCN=C(N)N)n3cc(C[C@@H](C)CC)nn3)CC2)n1 the results were NR3A LBD binder inactive, UBC13 polyUb 122.6, Casp3 UBC13 ctr inactive and UBC13 confirm 127.3.
For C1CCC(C(CC2CCCCN2)C2CCCCC2)CC1 (stereo not given) the results were NR3A LBD binder inactive, SUMO HTRF inh inactive, sPLA2-III inh inactive, UBC13 polyUb 80, Casp3 UBC13 ctr inactive and UBC13 confirm 66.
`CN(C)CCCNc1cc(C(C)(C)C)nc2c(-c3ccccc3)cnn12` gave NR3A LBD binder inactive, SUMO HTRF inh inactive, sPLA2-III inh inactive, UBC13 polyUb 66, Casp3 UBC13 ctr inactive and UBC13 confirm inactive.
`COc1cccc(NC(=O)CSc2nc3ccccc3c(=O)n2Cc2cccs2)c1` gave NR3A LBD binder inactive, SUMO HTRF inh inactive, sPLA2-III inh inactive, UBC13 polyUb 60.6, Casp3 UBC13 ctr inactive and UBC13 confirm 57.6.
`O=C(NC1CCCCN(Cc2cccc(C(F)(F)F)c2)C1=O)c1ccc(COc2ccccc2)cc1` (stereo not given) gave sPLA2-III inh inactive.
Screening CC(=O)N1c2ccccc2C(=O)NCC1C(=O)NC(C)(C)C (stereo not given) returned sPLA2-III inh inactive.
Cc1ccc(Nc2nc(NCc3ccco3)c3ccccc3n2)cc1 was read as NR3A LBD binder inactive, SUMO HTRF inh inactive, sPLA2-III inh inactive, UBC13 polyUb 51.1, Casp3 UBC13 ctr inactive and UBC13 confirm 93.3.
`CN(C)CCOC(=O)c1ccc2[nH]c3c(c2c1)CSCC3` gave NR3A LBD binder inactive, SUMO HTRF inh inactive, sPLA2-III inh inactive, UBC13 polyUb 62, Casp3 UBC13 ctr inactive and UBC13 confirm 53.
For COc1cccc(NC(=O)Nc2cc(C(=O)O)ccc2C)c1 the results were NR3A LBD binder inactive, SUMO HTRF inh inactive, sPLA2-III inh inactive and UBC13 polyUb inactive.
O=C(NCc1c(F)cccc1F)C1CCC(CNS(=O)(=O)c2cccc3cccnc23)CC1 (stereo not given) was read as sPLA2-III inh inactive.
Screening CCOc1ccccc1NC(=O)C(OC(=O)c1ccc(CC)cc1)c1ccccc1 (stereo not given) returned NR3A LBD binder inactive, SUMO HTRF inh inactive, sPLA2-III inh inactive and UBC13 polyUb inactive.
CCOc1ccc(NC(=O)Nc2ccc(Cc3ccncc3)cc2)cc1 was read as NR3A LBD binder inactive, SUMO HTRF inh inactive, sPLA2-III inh inactive and UBC13 polyUb inactive.
For CCC(C)[C@H]1CNCCN1CCc1cc(C(F)(F)F)cc(C(F)(F)F)c1 (stereo not given in full) the results were NR3A LBD binder inactive, sPLA2-III inh inactive, UBC13 polyUb 60, Casp3 UBC13 ctr inactive and UBC13 confirm inactive.
O=C(Nc1ccc(Cl)cc1)Nc1ccccc1C(=O)N1CCCC1 was read as sPLA2-III inh inactive.
CC(C)(C)c1ccc(C(O)CCCN2CCC(C(O)(c3ccccc3)c3ccccc3)CC2)cc1 (stereo not given) was read as NR3A LBD binder inactive, SUMO HTRF inh inactive, sPLA2-III inh inactive, UBC13 polyUb 67, Casp3 UBC13 ctr inactive and UBC13 confirm 56.
`CCCCCCCCN1C(=O)[C@@H](CC(=O)NCC2CCCCC2)C[C@@]2(C(=O)OC)C1=C[C@H](C(C)C)O[C@@H]2C1CC1` gave sPLA2-III inh inactive.
For CCOC(=O)[C@@]12CN(C(=O)OC(C)(C)C)CC=C1N(Cc1ccc(OC)cc1)C(=O)[C@H]2CC(=O)N1CCN(C(=O)C2CC2)CC1 the results were sPLA2-III inh inactive.
